A number with no mark means an inactive call. For some of these results: Results with a measured potency or affinity are listed apart. Activity calls are given as the source filed them. Unless noted, how the calls were made is not given here.

This is an account of results in PubChem BioAssay.

The nature of assay [1]: antimalarial activity against Dd2 strain (AID 2302;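 active means growth inhibition above 50% at the single 2 µM test dose, taken to imply half-maximal potency below 2 µM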;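 further: 0% = DMSO untreated growth and 100% = chloroquine plus artemisinin killed control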). To be noted: P. falciparum Dd2 in RBCs, LDH growth readout, 72 h; at 2 µM; active compounds read high.
The nature of assay [2]: HepG2 cytotoxicity, primary screen, cytotoxicity control for P. falciparum antimalarial project, cell-based, ATP luminescence (AID 2303;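 active means inhibition above 50%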;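 further: 0% = DMSO wells and 100% = digitonin-killed cells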). To be noted: HepG2 viability, 24-48 h, at 10 µM, active compounds read high.
The target in assay [3] is L-lactate dehydrogenase (Plasmodium falciparum (isolate CDC / Honduras)) (UniProt Q27743). The assay can be described thus: PfLDH activity inhibition – cell lysate, 3D7 strain, counter-screen for P. falciparum growth inhibition project (AID 2304).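 Further: 0% = vehicle and 100% = reference inhibitor.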 The following applies: P. falciparum 3D7 crude extract, LDH APAD/NBT absorbance; at 2 µM; active compounds read high. On the technique in general: The purpose of a counterscreen is to sort out artefacts and off-target activity.
Chain of L-lactate dehydrogenase (Plasmodium falciparum (isolate CDC / Honduras)) (Q27743 whole entry, looked up): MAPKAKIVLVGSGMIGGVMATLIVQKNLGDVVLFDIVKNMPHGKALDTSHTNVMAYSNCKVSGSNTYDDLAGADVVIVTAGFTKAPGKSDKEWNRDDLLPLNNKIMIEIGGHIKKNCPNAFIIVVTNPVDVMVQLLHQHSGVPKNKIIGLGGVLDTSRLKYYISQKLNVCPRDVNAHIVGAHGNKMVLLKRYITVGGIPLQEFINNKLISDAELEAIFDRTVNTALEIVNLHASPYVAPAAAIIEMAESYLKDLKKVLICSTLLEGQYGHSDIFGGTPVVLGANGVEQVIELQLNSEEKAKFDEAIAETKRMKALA

A short description of assay [4]: inhibition of 3D7 malaria parasite growth – strain 3D7 (AID 2306).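 Further: 0% = DMSO wells and 100% = chloroquine plus artemisinin control wells.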 The following applies: P. falciparum 3D7 erythrocytic growth, LDH absorbance, 72 h; at 2 µM; active compounds read high.
Assay [5] deals with Calcium-dependent protein kinase 1 (Plasmodium falciparum (isolate 3D7)) (UniProt P62344). The assay is described as follows: PfCDPK1 kinase inhibitors, biochemical, TCAMS library (AID 1159585; cut-off not given, nearly all actives have IC50 up to about 0.98 µM;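 further: inhibitors leave more ATP so luminescence rises with inhibition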). To be noted: recombinant PfCDPK1, Kinase-Glo ATP depletion luminescence.
Chain of Calcium-dependent protein kinase 1 (Plasmodium falciparum (isolate 3D7)) (P62344 whole entry, looked up): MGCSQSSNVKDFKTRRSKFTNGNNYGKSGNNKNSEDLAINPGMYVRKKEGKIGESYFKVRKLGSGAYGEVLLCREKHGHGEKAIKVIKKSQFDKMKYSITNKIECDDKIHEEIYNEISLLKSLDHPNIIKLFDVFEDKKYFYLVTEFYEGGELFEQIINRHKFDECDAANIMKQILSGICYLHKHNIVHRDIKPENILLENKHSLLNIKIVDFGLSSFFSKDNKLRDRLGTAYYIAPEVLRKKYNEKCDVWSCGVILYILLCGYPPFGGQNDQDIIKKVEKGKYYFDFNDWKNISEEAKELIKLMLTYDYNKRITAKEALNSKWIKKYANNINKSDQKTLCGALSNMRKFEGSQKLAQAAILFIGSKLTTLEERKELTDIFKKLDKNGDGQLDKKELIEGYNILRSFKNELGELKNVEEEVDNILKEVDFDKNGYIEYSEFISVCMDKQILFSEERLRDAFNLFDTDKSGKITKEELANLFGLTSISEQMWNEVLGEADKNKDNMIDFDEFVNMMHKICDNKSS
For assay [6], the target named is Plasmodium falciparum protein kinase 6 (PK6, PF3D7_1337100) (UniProt Q8IDW1). The assay is described as follows: PfPK6 kinase inhibitors, biochemical, TCAMS library (AID 1159586). To be noted: recombinant PfPK6, Kinase-Glo ATP depletion luminescence.
Chain of Plasmodium falciparum protein kinase 6 (PK6, PF3D7_1337100) (Q8IDW1 1-305): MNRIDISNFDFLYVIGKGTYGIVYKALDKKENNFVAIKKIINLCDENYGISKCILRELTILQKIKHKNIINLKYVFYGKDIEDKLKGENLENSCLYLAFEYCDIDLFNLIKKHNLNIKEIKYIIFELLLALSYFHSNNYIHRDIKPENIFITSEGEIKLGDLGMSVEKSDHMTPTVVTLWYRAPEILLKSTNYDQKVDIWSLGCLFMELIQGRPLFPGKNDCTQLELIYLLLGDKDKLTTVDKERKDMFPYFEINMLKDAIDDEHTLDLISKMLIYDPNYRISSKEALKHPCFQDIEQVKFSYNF
Assay [7] deals with Protein kinase 7 (PK7), Plasmodium falciparum 3D7 (PF3D7_0213400) (UniProt Q7YTF7). The assay can be described thus: inhibition of Plasmodium PK7 catalytic activity – biochemical, TCAMS antimalarial set, Kinase-Glo luminescence (AID 1159587). The following applies: recombinant PfPK7, Kinase-Glo ATP depletion luminescence. For orientation: In Kinase-Glo more light means more ATP remaining.
Chain of Protein kinase 7 (PK7), Plasmodium falciparum 3D7 (PF3D7_0213400) (Q7YTF7 1-343): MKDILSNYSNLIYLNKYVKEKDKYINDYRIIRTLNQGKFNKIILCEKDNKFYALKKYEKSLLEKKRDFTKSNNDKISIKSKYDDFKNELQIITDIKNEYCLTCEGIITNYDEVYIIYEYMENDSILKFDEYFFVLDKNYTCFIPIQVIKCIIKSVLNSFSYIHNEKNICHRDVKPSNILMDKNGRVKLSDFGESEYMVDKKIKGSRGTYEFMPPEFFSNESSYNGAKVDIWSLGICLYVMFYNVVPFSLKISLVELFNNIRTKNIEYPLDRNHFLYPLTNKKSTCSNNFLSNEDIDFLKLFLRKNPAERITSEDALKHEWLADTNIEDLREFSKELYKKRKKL

In assay [8] the target is Calcium-dependent protein kinase 4 (Plasmodium falciparum (isolate 3D7)) (UniProt Q8IBS5). The assay can be described thus: PfCDPK4 kinase inhibitors, biochemical, TCAMS library (AID 1159588; cut-off not given, nearly all actives have IC50 up to about 0.91 µM). To be noted: recombinant PfCDPK4, Kinase-Glo ATP depletion luminescence.
Chain of Calcium-dependent protein kinase 4 (Plasmodium falciparum (isolate 3D7)) (Q8IBS5 whole entry, looked up): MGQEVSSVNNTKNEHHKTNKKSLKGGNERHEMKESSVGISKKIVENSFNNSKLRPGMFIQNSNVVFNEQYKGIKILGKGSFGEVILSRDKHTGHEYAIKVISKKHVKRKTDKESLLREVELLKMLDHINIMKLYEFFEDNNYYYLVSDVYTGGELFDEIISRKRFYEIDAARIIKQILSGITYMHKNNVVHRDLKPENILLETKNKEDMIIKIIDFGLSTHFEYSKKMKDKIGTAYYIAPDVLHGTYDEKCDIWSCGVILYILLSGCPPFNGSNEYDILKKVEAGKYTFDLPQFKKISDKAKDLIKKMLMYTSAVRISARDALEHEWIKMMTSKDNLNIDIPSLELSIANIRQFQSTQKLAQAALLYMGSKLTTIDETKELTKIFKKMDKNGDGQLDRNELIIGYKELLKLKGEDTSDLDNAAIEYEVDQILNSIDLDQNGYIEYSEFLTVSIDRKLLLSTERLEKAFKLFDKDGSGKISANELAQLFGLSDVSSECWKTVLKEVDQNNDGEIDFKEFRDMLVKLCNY

In the case of `OC(CNC1CCCCC1)Cn1c2ccccc2c2ccccc21` (stereo not given), the growth inhibition is 92% (active) in assay [1] and 97% (active) in assay [4]. Also, the inhibition is 11% in assay [2] and 0% in assay [3]. Moreover, the outcome in assay [5], in assay [6], in assay [7] and in assay [8] was inactive.
Take `Nc1nc(N)c2c(Cc3ccc(Br)cc3)cccc2n1`: the growth inhibition in assay [1] was 20%; in assay [4], 99% (active). The inhibition was 28% in assay [2] and 0% in assay [3]. Also, the outcome in assay [5], in assay [6], in assay [7] and in assay [8] was inactive.
With `COc1ccccc1C1CCN(C2CCC(NC(=O)/C=C/c3cc(F)c(F)cc3F)CC2)CC1` (stereo not given), the growth inhibition in assay [1] was 0%; in assay [4], 85% (active). Also, the inhibition in assay [2] was 39%; in assay [3], -5%. For the same compound, the result in assay [5], in assay [6], in assay [7] and in assay [8] was inactive.
`CN1CCN(CC(=O)Nc2ccc(-c3ccc(-c4nc5ccccc5[nH]4)s3)cc2)CC1`: the growth inhibition in assay [1] is 49%; in assay [4] it was 101% (active). For the same compound, the inhibition was 12% in assay [2] and -1% in assay [3]. Also, the outcome in assay [5], in assay [6], in assay [7] and in assay [8] was inactive.
For the compound `O=C(NCCc1ccccc1)N(Cc1cccc(-c2ccc(CNC3CCCC3)cc2)c1)C1CCN(Cc2ccccc2)CC1`, the values for the growth inhibition in assay [1] and in assay [4] were 84% (active) and 98% (active), respectively. Further, the inhibition in assay [2] was 36%; in assay [3] it was 0%. Moreover, the outcome in assay [5], in assay [6], in assay [7] and in assay [8] was inactive.
`Cc1nnc2c(NC(=O)NC3CCCC3)cc3ccc(-c4cccc(CN(C)C)c4)cc3n12`: the growth inhibition in assay [1] is 25%; in assay [4] it was 90% (active). Further, the figures for the inhibition in assay [2] and in assay [3] were 42% and 3%, respectively. Also, the result in assay [5], in assay [6], in assay [7] and in assay [8] was inactive.
For `NC(N)=NCCN(Cc1ccccc1)c1ccc(Cl)cc1`, the growth inhibition is 99% (active) in assay [1] and 100% (active) in assay [4]. In addition, the figures for the inhibition in assay [2] and in assay [3] were -7% and -3%, respectively. Also, the result in assay [5], in assay [6], in assay [7] and in assay [8] was inactive.
As to `Cn1ccnc1CNC(=O)c1ccc(-c2ccc(-c3nc4ccc(C(F)(F)F)cc4[nH]3)s2)cc1`, the growth inhibition in assay [1] is 43%; in assay [4], 101% (active). The inhibition is 40% in assay [2] and 3% in assay [3]. In addition, the outcome in assay [5], in assay [6], in assay [7] and in assay [8] was inactive.
For the compound `Cc1cccnc1Nc1nc(-c2ccccn2)cs1`, the values for the growth inhibition in assay [1] and in assay [4] were 99% (active) and 96% (active), respectively. The inhibition is 60% (active) in assay [2] and -1% in assay [3]. Further, the outcome in assay [5], in assay [6], in assay [7] and in assay [8] was inactive.
Regarding `CCCN(CCC)CCOc1ccc(C(O)(C#CC(O)(c2ccc(OCCN(CCC)CCC)cc2)c2cccc(Cl)c2)c2cccc(Cl)c2)cc1` (stereo not given), the values for the growth inhibition in assay [1] and in assay [4] were 98% (active) and 101% (active), respectively. The inhibition is 100% (active) in assay [2] and 6% in assay [3]. Also, the outcome in assay [5], in assay [6], in assay [7] and in assay [8] was inactive.
In the case of `O=C(Nc1ccc(-c2csc(-c3nc4ccccc4[nH]3)c2)cc1)Nc1ccc(Cl)c(Cl)c1`, the growth inhibition was 18% in assay [1] and 93% (active) in assay [4]. The results for the inhibition in assay [2] and in assay [3] were 75% (active) and -6%, respectively. For the same compound, the result in assay [5], in assay [6], in assay [7] and in assay [8] was inactive.
Consider `O=C1c2ccccc2C(=O)N1CCOc1c(Br)cc(Br)cc1CNCCCNc1cc(=O)c2ccccc2[nH]1`, for which the growth inhibition is 12% in assay [1] and 92% (active) in assay [4]. Moreover, the inhibition in assay [2] is 10%; in assay [3] it was -6%. Besides, the outcome in assay [5], in assay [6], in assay [7] and in assay [8] was inactive.
In the case of `COc1ccccc1N1CCN(C(C(=O)NCc2ccc3c(c2)OCO3)c2ccc3c(c2)OCCCO3)CC1` (stereo not given), the growth inhibition in assay [1] was 13%; in assay [4] it was 88% (active). Besides, the inhibition in assay [2] is 15%; in assay [3] it was 5%. For the same compound, the result in assay [5], in assay [6], in assay [7] and in assay [8] was inactive.
With `Cc1ccc(CN2CCCCC(NC(=O)c3cc4ccccc4s3)C2)cc1` (stereo not given), the growth inhibition in assay [1] is 8%; in assay [4], 94% (active). The figures for the inhibition in assay [2] and in assay [3] were 9% and -1%, respectively. The outcome in assay [5], in assay [6], in assay [7] and in assay [8] was inactive.
Turning to `COc1ccc2ccccc2c1C=NNc1ccnc2cc(Cl)ccc12`, the growth inhibition in assay [1] was 94% (active); in assay [4] it was 100% (active). In addition, the figures for the inhibition in assay [2] and in assay [3] were 20% and -5%, respectively. The result in assay [5], in assay [6], in assay [7] and in assay [8] was inactive.
Turning to `NC(N)=NN=Cc1cc2ccccc2c2ccccc12`, the values for the growth inhibition in assay [1] and in assay [4] were 63% (active) and 100% (active), respectively. Further, the inhibition in assay [2] was 25%; in assay [3], 4%. The outcome in assay [5], in assay [6], in assay [7] and in assay [8] was inactive.
With `CCn1c(Sc2ccc(C#N)c([N+](=O)[O-])c2)nnc1-c1ccc(OC)cc1`, the growth inhibition in assay [1] is 94% (active); in assay [4], 98% (active). Also, the inhibition is -8% in assay [2] and 2% in assay [3]. Also, the result in assay [5], in assay [6], in assay [7] and in assay [8] was inactive.
Consider `COc1ccccc1N1CCN(c2cccc(F)c2C#N)CC1`, for which the figures for the growth inhibition in assay [1] and in assay [4] were 59% (active) and 85% (active), respectively. In addition, the inhibition in assay [2] and in assay [3] was -2% each time. Further, the outcome in assay [5], in assay [6], in assay [7] and in assay [8] was inactive.
As for `Cc1cc(NCCC(=O)NCc2cccc(F)c2)nc(NCCc2ccc(F)cc2)n1`, the growth inhibition in assay [1] was 2%; in assay [4], 89% (active). Also, the inhibition in assay [2] was 0%; in assay [3], -1%. The result in assay [5], in assay [6], in assay [7] and in assay [8] was inactive.
With `O=C(NCc1ccc2c(c1)OCO2)c1nn(CCN2CCC(N3CCCC3)CC2)cc1-c1ccc(Cl)c(Cl)c1`, the growth inhibition was 17% in assay [1] and 94% (active) in assay [4]. Further, the figures for the inhibition in assay [2] and in assay [3] were 21% and -2%, respectively. For the same compound, the result in assay [5], in assay [6], in assay [7] and in assay [8] was inactive.

As a reminder, the inhibition is the change of the read-out against control, counted positive when it falls.
